Structures are written as SMILES. Values without a mark were called inactive. Inconclusive results are not listed. Activity calls are given as the source filed them. Unless noted, calls come from the whole dose curve; as a rule, active = well fitted curve in either direction with a large enough effect (not every such curve was filed as active); inconclusive = small, poorly fitted or top-dose-only effect, or another doubt; inactive = flat fitted curve, though single readings scatter.

Here are results for seven molecules from PubChem BioAssay (NCATS).

Experiment [1] has as its target Lysosomal acid glucosylceramidase (Homo sapiens) (UniProt P04062). The experiment is described as follows: Glucocerebrosidase-p2 (AID 348; in the data active = potency below about 10 µM; note: potency is the fitted concentration of half-maximal effect). To be noted: purified GBA, blue fluorogenic substrate, 40 min. The gist of the method:
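Compounds titrated from 0.6 nM upwards against 0.2 nM enzyme in pH 5.9 citric acid/KH2PO4, taurocholate, tween-20; blue fluorogenic substrate 80 uM, 40 min room temperature, stopped and read Ex 365/Em 440 for AC50.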

A short description of experiment [2]: AP1 Signaling Pathway (AID 357).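 Note: ME-180 reporter cells stimulated with EGF at its EC50 level; % is set by controls: 0 for no effect and ±100 for the full control effect.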 To be noted: ME-180 AP-1-bla reporter, EGF-induced, beta-lactamase ratio, 5 h; at 7.69 µM (top of the series) unless noted. Put shortly:
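First, ME-180 AP-1-bla cells were cultured overnight at 37 °C in low-serum Opti-MEM. Next, titrated compounds with EC50 EGF were incubated 5 hours. Finally, CCF4 was added for 2.5 hours and the 460/530 nm ratio recorded.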

Experiment [3] has as its target Cytochrome P450 1A2 (Homo sapiens) (UniProt P05177). In words: p450-cyp1a2 (AID 410; calls by dose curve; note: potency is the fitted concentration of half-maximal effect;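 for activity change, negative = inhibition: -100% = full effect of reference inhibitor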). Conditions: recombinant CYP1A2, luciferin-ME demethylation, luminescence; series mostly up to 11.4 µM. Put shortly:
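Human CYP1A2 (20nM) demethylated Luciferin-ME at its Km (100uM) in 100mM KPO4. After 10 min compound preincubation, NADPH regeneration ran the reaction 60 min at room temperature. Luciferin was read by luminescence, normalized to 57 uM furafylline.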

Experiment [4] can be described thus: NFAT Signaling Pathway (AID 444).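 Note: carbachol stimulus at about its EC50 of 1 µM final; % is set by controls: 0 for no effect and ±100 for the full control effect.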 Conditions: Jurkat NFAT-bla M1, carbachol, beta-lactamase ratio, 5 h; at 7.69 µM (top of the series) unless noted. Put shortly:
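Jurkat cells carrying an NFAT-driven β-lactamase reporter and co-transfected muscarinic M1 receptor were treated with compound plus carbachol (1 uM final, an EC50 level) for 5 h at 37 °C. CCF4 loading followed for 1 h at RT; 460/530 nm ratio gave %activity.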

Experiment [5] in a line: Stat Signaling Pathway (AID 446).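 Note: ME-180 cervical cancer cells given 40 pM IL-6 alongside compound; SIE-controlled beta-lactamase reporter measured as 460/530 nm FRET emission ratio; % is set by controls: 0 for no effect and ±100 for the full control effect.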 Conditions: ME-180 SIE beta-lactamase reporter, IL-6 stimulated, 5 h; at 7.69 µM (top of the series) unless noted. The gist of the method: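 ME-180 cells carrying a SIE-driven beta-lactamase reporter are stimulated with 40 pM IL-6 for 5 h at 37C in the presence of compound. The 460/530 nm FRET substrate ratio is read after 2.5 h at RT. Data are normalised to 300 pM IL-6 and to 125 nM JAK inhibitor controls.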

For experiment [6], the target named is Glucocorticoid receptor (Homo sapiens) (UniProt P04150). The experiment is described as follows: GR-GFP Redistribution (AID 450;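 active = compounds whose dose series gives a full or clear partial fitted curve of increased nuclear translocation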; note: potency is the fitted concentration of half-maximal effect). Conditions: U2OS GR-GFP nuclear translocation, laser cytometry, 2 h.
Glucocorticoid receptor (Homo sapiens), sequence (P04150 whole entry, looked up): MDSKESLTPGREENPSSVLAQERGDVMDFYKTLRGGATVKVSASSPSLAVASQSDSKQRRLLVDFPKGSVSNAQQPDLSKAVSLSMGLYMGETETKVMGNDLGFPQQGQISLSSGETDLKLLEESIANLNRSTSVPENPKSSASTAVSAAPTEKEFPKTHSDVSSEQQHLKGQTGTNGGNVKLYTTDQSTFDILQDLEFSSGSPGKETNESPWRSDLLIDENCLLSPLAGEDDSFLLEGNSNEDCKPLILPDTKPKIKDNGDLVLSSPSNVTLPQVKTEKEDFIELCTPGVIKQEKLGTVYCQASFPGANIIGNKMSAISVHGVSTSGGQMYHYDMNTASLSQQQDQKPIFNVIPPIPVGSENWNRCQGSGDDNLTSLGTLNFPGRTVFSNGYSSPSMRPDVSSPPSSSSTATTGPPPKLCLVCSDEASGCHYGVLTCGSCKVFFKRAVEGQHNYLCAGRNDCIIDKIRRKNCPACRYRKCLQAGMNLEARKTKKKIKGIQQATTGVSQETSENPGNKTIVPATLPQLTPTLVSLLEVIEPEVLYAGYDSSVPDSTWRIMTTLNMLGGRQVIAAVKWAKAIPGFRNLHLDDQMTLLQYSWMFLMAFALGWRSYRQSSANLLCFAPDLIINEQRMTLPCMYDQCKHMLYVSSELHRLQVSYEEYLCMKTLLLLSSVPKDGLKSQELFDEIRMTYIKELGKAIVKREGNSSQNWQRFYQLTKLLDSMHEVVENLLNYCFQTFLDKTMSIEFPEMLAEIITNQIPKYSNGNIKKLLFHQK
For experiment [7] the target is unchanged. The experiment is described as follows: GR-EFC Redistribution (AID 451; calls by dose curve; note: potency is the fitted concentration of half-maximal effect). Conditions: CHO-K1 GR-EFC translocation, beta-gal luminescence, 2 h. Put shortly:
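CHO-K1 cells stably expressing nuclear-localized β-gal enzyme acceptor and GR fused C-terminally to the enzyme donor fragment; ligand-driven nuclear translocation restores β-gal by complementation. Compounds titrated up to 46 uM final, 2 h at 37 °C; luminescence read.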

The target in experiment [8] is Mitogen-activated protein kinase 10 (Mus musculus) (UniProt Q61831). In words: JNK3 AlphaScreen Assay (AID 530).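 Note: kinase came from lysate of stimulated human HepG2 cells; signal reports phosphorylation of biotinylated GST-cJun 1-79 at Ser73 with 10 µM ATP; % is set by controls: 0 for no effect and ±100 for the full control effect.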 To be noted: JNK3 lysate, c-Jun phosphorylation; series mostly up to 11.4 µM. The gist of the method:
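JNK3 came from HepG2 lysates pre-activated with IL-1beta and TNF-alpha and phosphorylated biotinylated GST-cJun (1-79) at 10 uM ATP, pH 7.6, room temperature. Compounds were titrated. AlphaScreen signal used anti-phospho-cJun (Ser73) antibody.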
On the technique in general: Bead proximity is the source of the signal in Alpha formats.

Experiment [9] concerns the target 3',5'-cyclic-AMP phosphodiesterase 4B (Homo sapiens) (UniProt Q07343). The experiment is described as follows: qHTS Assay for Inhibitors of PDE-IV (AID 607; active = well fitted activation curve with a large enough effect in the main read-out, with a control signal flat, not every such curve was filed as active; note: % of control where 0% means no effect). Conditions: HEK293 ACTOne CNG channel cells, membrane potential fluorescence; series mostly up to 22.9 µM. Put shortly:
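HEK293 ACTOne cells with CNG channel (1000/well), endogenous PDE4; membrane potential dye, compounds up to 22.9 uM final. Fluorescence Ex 535/Em 590; RO 20-1724 (100 uM final) as reference.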
On the technique in general: qHTS replaces the single test concentration by a dilution series.

Experiment [10] concerns the target Cytochrome P450 2C9 (Homo sapiens) (UniProt P11712). In words: qHTS Assay for Inhibitors and Substrates of Cytochrome P450 2C9 (AID 883; active = well fitted curve in the direction sought with a large enough effect; an effect the other way counts as inactive or inconclusive; note: nearly all actives have a fitted effect of over 60% in size; note: potency is the fitted concentration of half-maximal effect). To be noted: recombinant CYP2C9, luciferin-H luminescence, 60 min; series mostly up to 11.4 µM. The gist of the method: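 A luminogenic readout tracked human CYP2C9 (10nM) converting deoxyluciferin (100uM, at KM) in 25mM KPO4 during 60 min at 37C with regenerated NADPH. Values normalized to 57uM sulphaphenazole as complete inhibition.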

Experiment [11] has as its target Cytochrome P450 3A4 (Homo sapiens) (UniProt P08684). In words: qHTS Assay for Inhibitors and Substrates of Cytochrome P450 3A4 (AID 884; active = well fitted curve in the direction sought with a large enough effect; an effect the other way counts as inactive or inconclusive; note: nearly all actives have a fitted effect of over 50% in size; note: potency is the fitted concentration of half-maximal effect). Conditions: recombinant CYP3A4, Luciferin-PPXE luminescence; series mostly up to 57.1 µM. The gist of the method:
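20 nM human CYP3A4 with 25 uM Luciferin-PPXE (at KM) in 200 mM KPO4, preincubated 10 min with compound; NADPH regeneration started a 60 min RT reaction. Luciferin detected by luminescence, normalized to 57 uM ketoconazole as full inhibition.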

Experiment [12] shares this target. In words: qHTS Assay for Activators of Cytochrome P450 3A4 (AID 885; active = well fitted curve in the direction sought with a large enough effect; an effect the other way counts as inactive or inconclusive; note: nearly all actives have a fitted effect of over 65% in size). Conditions: recombinant CYP3A4, Luciferin-PPXE luminescence, 60 min; series mostly up to 11.4 µM. Put shortly: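 Human CYP3A4 (20 nM) with Luciferin-PPXE at 25 uM (its KM) in 200 mM KPO4; 10 min compound preincubation, then NADPH regeneration and 60 min reaction at RT. Luciferin read by luminescence; normalized to 57 uM ketoconazole full inhibition.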

The nature of experiment [13]: qHTS Assay for Identification of Small Molecule Agonists for Hypoxia Response Element Signaling Pathway (AID 914; active = well fitted activation curve with a large enough effect in the signal ratio, with a control signal flat, not every such curve was filed as active; the % refers to the signal ratio; note: % of control where 0% means no effect). Conditions: ME-180 (cervical carcinoma) HRE-bla reporter, beta-lactamase ratio, CoCl2, 17 h; activation: hits give high values. The gist of the method:
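HRE-bla ME-180 cells, overnight plating in Opti-MEM with 0.5% dialyzed FBS; cpd titration + EC50 CoCl2, 17 h, 37 degrees Celsius; CCF4 2.5 h RT; 460/530 nm ratio; AC50.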

Experiment [14] deals with Cytochrome P450 2C19 (Homo sapiens) (UniProt P33261). In words: qHTS Assay for Inhibitors and Substrates of Cytochrome P450 2C19 (AID 899; active = well fitted curve in the direction sought with a large enough effect; an effect the other way counts as inactive or inconclusive; note: nearly all actives have a fitted effect of over 60% in size; note: potency is the fitted concentration of half-maximal effect). To be noted: recombinant CYP2C19, luciferin-H EGE luminescence; series mostly up to 11.4 µM. The gist of the method:
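NADPH-dependent conversion of Luciferin-H EGE (10uM, at KM) by 5nM enzyme in 50mM KPO4, 60 min at 37C following 10 min compound preincubation. Stopped with luciferin detection buffer; luminescence read after 20 min.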

Experiment [15] addresses Cytochrome P450 2D6 (Homo sapiens) (UniProt P10635). In words: qHTS Assay for Inhibitors and Substrates of Cytochrome P450 2D6 (AID 891; active = well fitted curve in the direction sought with a large enough effect; an effect the other way counts as inactive or inconclusive;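 note: luciferin methyl ether substrate demethylated by CYP2D6 with NADPH regeneration; % is set by controls: 0 for no effect and ±100 for the full control effect; nearly all actives have a fitted effect of over 60% in size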). Conditions: recombinant CYP2D6, luciferin-ME EGE luminescence; series mostly up to 11.4 µM. The gist of the method:
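Human CYP2D6 (5 nM) with 30 uM Luciferin-ME EGE (at Km) in 100 mM KPO4, compound preincubated 10 min, then NADPH regeneration system for 60 min at room temperature. Luciferin read by luminescence; normalized to 1.43 uM quinidine.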

Cytochrome P450 3A4 (Homo sapiens), sequence (P08684 whole entry, looked up): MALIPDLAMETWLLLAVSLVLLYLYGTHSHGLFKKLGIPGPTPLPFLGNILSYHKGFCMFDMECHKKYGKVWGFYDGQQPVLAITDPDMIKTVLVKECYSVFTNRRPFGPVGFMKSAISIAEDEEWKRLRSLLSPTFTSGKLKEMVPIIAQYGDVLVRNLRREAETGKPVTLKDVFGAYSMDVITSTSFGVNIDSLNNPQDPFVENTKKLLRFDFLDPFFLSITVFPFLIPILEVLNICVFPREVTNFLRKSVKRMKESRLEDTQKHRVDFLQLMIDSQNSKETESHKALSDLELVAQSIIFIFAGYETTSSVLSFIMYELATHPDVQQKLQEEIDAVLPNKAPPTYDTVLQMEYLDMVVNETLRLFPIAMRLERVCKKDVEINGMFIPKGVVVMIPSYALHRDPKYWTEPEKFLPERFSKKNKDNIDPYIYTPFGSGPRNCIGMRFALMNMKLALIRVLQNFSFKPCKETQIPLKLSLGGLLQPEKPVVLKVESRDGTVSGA
Cytochrome P450 1A2 (Homo sapiens), sequence (P05177 whole entry, looked up): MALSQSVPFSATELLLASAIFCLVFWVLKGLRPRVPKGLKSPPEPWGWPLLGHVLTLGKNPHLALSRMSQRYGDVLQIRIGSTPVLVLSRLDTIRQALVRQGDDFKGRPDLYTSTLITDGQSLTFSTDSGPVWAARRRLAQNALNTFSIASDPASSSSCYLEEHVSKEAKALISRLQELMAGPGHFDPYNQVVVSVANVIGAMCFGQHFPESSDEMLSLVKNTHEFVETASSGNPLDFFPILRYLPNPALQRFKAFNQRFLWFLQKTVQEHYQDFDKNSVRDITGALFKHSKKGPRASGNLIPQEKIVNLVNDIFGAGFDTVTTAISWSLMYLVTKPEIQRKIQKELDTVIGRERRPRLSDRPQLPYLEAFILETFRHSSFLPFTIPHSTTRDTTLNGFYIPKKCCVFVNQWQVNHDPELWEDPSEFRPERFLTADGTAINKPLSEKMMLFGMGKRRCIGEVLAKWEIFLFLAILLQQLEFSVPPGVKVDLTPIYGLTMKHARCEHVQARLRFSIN
3',5'-cyclic-AMP phosphodiesterase 4B (Homo sapiens), sequence (Q07343 whole entry, looked up): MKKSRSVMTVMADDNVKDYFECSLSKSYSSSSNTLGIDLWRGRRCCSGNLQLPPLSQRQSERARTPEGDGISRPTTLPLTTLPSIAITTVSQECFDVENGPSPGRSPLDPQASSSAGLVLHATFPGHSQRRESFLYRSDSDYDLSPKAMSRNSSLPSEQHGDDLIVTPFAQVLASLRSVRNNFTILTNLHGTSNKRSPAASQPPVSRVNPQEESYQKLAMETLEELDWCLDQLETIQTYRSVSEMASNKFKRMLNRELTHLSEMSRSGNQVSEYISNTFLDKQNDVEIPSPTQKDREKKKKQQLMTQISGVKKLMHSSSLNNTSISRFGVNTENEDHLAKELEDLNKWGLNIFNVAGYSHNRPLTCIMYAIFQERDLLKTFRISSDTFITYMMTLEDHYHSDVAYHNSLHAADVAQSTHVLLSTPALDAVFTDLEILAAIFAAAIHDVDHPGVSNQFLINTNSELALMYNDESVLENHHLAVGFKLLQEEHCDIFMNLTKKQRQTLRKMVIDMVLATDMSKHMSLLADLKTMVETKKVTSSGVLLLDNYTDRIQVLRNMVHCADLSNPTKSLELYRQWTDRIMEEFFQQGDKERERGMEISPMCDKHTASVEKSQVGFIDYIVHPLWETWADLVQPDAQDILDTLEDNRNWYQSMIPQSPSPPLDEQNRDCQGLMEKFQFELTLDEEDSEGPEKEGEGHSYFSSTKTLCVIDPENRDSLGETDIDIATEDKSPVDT
Cytochrome P450 2C9 (Homo sapiens), sequence (P11712 whole entry, looked up): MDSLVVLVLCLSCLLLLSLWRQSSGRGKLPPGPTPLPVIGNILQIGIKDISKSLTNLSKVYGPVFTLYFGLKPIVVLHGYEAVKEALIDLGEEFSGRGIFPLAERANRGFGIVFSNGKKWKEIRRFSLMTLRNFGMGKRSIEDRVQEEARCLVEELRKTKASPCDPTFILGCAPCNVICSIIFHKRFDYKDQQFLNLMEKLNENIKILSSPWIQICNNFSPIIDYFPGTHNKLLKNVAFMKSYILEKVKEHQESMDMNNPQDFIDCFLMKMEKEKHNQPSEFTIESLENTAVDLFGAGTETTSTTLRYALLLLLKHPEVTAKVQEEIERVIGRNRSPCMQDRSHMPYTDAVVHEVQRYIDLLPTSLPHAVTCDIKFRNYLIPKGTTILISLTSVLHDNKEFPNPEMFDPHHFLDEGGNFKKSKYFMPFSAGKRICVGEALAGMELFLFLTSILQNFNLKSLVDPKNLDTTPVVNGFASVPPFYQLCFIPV
Cytochrome P450 2C19 (Homo sapiens), sequence (P33261 whole entry, looked up): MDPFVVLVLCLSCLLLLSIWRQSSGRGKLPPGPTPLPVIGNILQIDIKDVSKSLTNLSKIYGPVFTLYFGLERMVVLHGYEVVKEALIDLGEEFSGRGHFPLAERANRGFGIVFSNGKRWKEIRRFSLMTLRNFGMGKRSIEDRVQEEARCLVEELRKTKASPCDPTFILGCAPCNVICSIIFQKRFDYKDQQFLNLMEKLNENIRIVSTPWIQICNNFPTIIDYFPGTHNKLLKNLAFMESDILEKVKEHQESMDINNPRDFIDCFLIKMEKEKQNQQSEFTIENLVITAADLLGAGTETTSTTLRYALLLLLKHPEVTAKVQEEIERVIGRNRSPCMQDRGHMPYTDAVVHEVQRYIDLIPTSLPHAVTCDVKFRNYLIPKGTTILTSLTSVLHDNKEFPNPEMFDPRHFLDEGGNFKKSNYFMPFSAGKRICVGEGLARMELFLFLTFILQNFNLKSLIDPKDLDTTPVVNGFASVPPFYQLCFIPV
Lysosomal acid glucosylceramidase (Homo sapiens), sequence (P04062 whole entry, looked up): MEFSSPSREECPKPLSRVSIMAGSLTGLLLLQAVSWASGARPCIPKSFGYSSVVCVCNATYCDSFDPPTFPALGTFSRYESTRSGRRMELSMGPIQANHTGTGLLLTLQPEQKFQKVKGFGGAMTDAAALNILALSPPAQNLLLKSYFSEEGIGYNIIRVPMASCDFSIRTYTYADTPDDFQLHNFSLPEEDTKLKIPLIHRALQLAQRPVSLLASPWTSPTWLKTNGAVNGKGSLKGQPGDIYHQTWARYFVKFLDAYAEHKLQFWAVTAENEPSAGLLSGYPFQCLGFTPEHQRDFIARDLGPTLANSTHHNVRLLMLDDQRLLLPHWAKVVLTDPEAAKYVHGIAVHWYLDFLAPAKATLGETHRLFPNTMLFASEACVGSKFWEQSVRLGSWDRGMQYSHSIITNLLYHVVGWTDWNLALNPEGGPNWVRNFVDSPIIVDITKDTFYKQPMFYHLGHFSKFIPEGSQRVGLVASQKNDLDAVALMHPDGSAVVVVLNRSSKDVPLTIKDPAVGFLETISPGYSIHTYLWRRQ
Cytochrome P450 2D6 (Homo sapiens), sequence (P10635 whole entry, looked up): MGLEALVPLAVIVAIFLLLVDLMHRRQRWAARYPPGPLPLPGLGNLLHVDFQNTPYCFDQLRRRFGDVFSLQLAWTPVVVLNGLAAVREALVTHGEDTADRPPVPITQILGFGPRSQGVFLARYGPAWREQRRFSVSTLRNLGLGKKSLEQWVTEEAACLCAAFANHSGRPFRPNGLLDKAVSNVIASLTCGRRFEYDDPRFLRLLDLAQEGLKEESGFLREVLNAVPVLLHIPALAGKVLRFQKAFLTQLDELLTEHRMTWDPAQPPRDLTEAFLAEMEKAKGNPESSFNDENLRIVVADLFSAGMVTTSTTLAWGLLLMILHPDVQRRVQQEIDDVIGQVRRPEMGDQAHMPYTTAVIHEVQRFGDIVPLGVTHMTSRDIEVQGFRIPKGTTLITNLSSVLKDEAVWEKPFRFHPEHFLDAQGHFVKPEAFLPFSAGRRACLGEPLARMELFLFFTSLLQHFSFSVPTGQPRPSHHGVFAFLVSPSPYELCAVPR

As to `COc1ccc(/C=C(\C#N)C(N)=O)c(OC)c1`, the Potency in experiment [1] is more than 11.4 µM; in experiment [3], 1.58 µM (active); in experiment [6] it was more than 46 µM; in experiment [7], more than 9.22 µM; in [11], 2.51 µM (active). For the same molecule, the values for the activity change, negative = inhibition in [2] and in [4] were 2.38% and 17.1%, respectively. Moreover, the activity, negative = inhibition in experiment [5] was 3.37%. Besides, the Potency result in [8], in experiment [9], in [10] and in experiment [12] was “inactive” in each case. For the same molecule, the activation in experiment [13] was -21.9%.

In the case of `O=C(O)CCc1nc(-c2ccccc2-n2cccc2)no1`, the Potency in [1] is more than 11.4 µM; in experiment [6] it was more than 46 µM; in [7], more than 9.22 µM; in experiment [11], 2.51 µM (active). The activity change, negative = inhibition was -5.29% in [2], -17.3% [at 2.29 µM] in experiment [3] and 8.59% in experiment [4]. Further, the activity, negative = inhibition in experiment [5] is -0.807%. The Potency entry in [8] and in [9] was “inactive” throughout.

Consider `O=S(=O)(c1cnccc1N1CCN(CCO)CC1)N1CCCC1`, for which the Potency in [1] was more than 11.4 µM; in experiment [6], more than 46 µM; in [7], more than 9.22 µM; in experiment [11], 3.98 µM (active). The activity change, negative = inhibition in experiment [2] is 7.47%; in [3] it was -8.3% [at 2.29 µM]; in experiment [4], 4.17%. In addition, the activity, negative = inhibition in experiment [5] is 8.84%. In addition, the Potency entry in experiment [8] and in experiment [9] was “inactive” throughout.

For `C[C@](O)(c1ccccc1)c1nccc2ccccc12`, the values for the Potency in experiment [1], in experiment [6] and in experiment [7] were more than 11.4 µM, more than 46 µM and more than 9.22 µM, respectively. In addition, the results for the activity change, negative = inhibition in experiment [2], in [4] and in [11] were -0.483%, 3.41% and 49.6% [at 11.4 µM], respectively. In addition, the Potency entry in [3], in experiment [8] and in [9] was “inactive” in each case. Also, in experiment [5], the activity, negative = inhibition is -8.29%.

As for `O=S(=O)(O)c1cc(O)c2c(N=Cc3ccccc3O)cc(S(=O)(=O)O)cc2c1`, the Potency in [1] was more than 11.4 µM; in experiment [6], more than 46 µM; in experiment [7], more than 9.22 µM; in experiment [10] it was 3.16 µM (active); in experiment [14], 1.58 µM (active). For the same molecule, the activity change, negative = inhibition in experiment [2] was -14.5%; in experiment [3], -23.7% [at 2.29 µM]; in [4], 8.24%. Besides, the activity, negative = inhibition in experiment [5] was -1.77%. Moreover, the Potency result in experiment [8] and in [9] was “inactive” in each case.

`CC(C)[C@@H]1OC(=O)C=CC=CC=CC=CC=CC[C@@H](O)[C@H](C)[C@@H](O)C[C@H](O)C[C@H](O)C[C@H](O)C[C@H](O)C[C@H](O)C[C@H](O)C=C[C@@H]1C`: the Potency was more than 11.4 µM in [1], more than 46 µM in experiment [6] and more than 9.22 µM in [7]. The activity change, negative = inhibition in experiment [2] was 1.06%; in experiment [3] it was -2.1% [at 2.29 µM]; in experiment [4], 9.95%. The activity, negative = inhibition in [5] is 8%. Also, the Potency result in experiment [8], in experiment [9], in experiment [10] and in experiment [14] was “inactive” throughout.

As for `O=C(O)CC(CC(=O)O)n1cccc1`, the results for the Potency in experiment [1], in experiment [6] and in [7] were more than 11.4 µM, more than 46 µM and more than 9.22 µM, respectively. Moreover, the activity change, negative = inhibition is 5.34% in [2], 8.97% in experiment [4] and -36.6% [at 11.4 µM] in experiment [11]. Also, the Potency result in [3], in experiment [8], in experiment [9], in [10], in experiment [15] and in [14] was “inactive” throughout. Further, in [5], the activity, negative = inhibition was -7.74%.
